Consider 26 compounds from PubChem BioAssay (NCATS).

Values joined by “and” are separate entries in the source; they are usually repeats but may differ in a detail not shown here. Equal entries are not always repeated. Inconclusive results are not listed. Active and inactive are the calls of the source. Calls follow the shape of the dose curve; as a rule, active = well fitted inhibition curve with a large enough effect; inconclusive = small, poorly fitted or top-dose-only effect; inactive = flat fitted curve, though single readings scatter.

Holding throughout (assay): qHTS profiling for inhibitors of Plasmodium falciparum proliferation (AID 504749); also: nearly all actives have a fitted effect of over 60% in size
What all share (settings): P. falciparum in erythrocytes, SYBR Green DNA, 72 h; series mostly up to 28.7 µM
A general note: In qHTS, concentration-response curves come from the screen itself.

The test system of one experiment is CP335. The gist of the method: (§1)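 SYBR Green fluorescence (ex 485 nm, em 535 nm) reports parasite DNA after 72 h compound exposure of infected red cells at 0.3% parasitemia, 2.5% hematocrit; signal normalized to 0.29 uM artemisinin and vehicle wells.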
The next experiment concerns DFO2036. The gist of the method: as §1
Another experiment deals with DIV14. Summed up: as §1
Another experiment deals with DIV17. Summed up: as §1
The test system of the next experiment is DIV30. The gist of the method: as §1
A further experiment has as its system Dd2. Summed up:
as §1

A further experiment concerns ECU. The gist of the method: as §1
In a further experiment the test system is FAB9. Summed up: as §1
The subject of a further experiment is GB4. The gist of the method: as §1
The subject of a further experiment is HB3. The gist of the method: as §1
Potency is read from the fitted curve at half-maximal effect.

`C[N+]1(CCC(C(N)=O)(c2ccccc2)c2ccccc2)CCCCC1`: the Potency result in the experiment on CP335, in the experiment with DFO2036, with DIV14, in the experiment on DIV17, with DIV30 and in the experiment on Dd2 was “inactive” in each case. The Potency result in the experiment on ECU, in the experiment on FAB9, in the experiment on GB4 and in the experiment with HB3 was “inactive” each time.
Turning to `COC(=O)C1=CCCN(C)C1`, the Potency entry with CP335, in the experiment with DFO2036, in the experiment on DIV14, in the experiment with DIV17, in the experiment with DIV30 and with Dd2 was “inactive” in each case. Also, the Potency entry in the experiment on ECU, in the experiment with FAB9, with GB4 and in the experiment with HB3 was “inactive” each time.
Take `C[C@H]1C(=O)O[C@@H]2CCN3CC=C(COC(=O)[C@](C)(O)[C@]1(C)O)[C@H]23`: the Potency entry with CP335, with DFO2036, with DIV14, with DIV17, in the experiment on DIV30 and in the experiment on Dd2 was “inactive” in each case. In addition, the Potency result with ECU, in the experiment with FAB9, in the experiment on GB4 and with HB3 was “inactive” throughout.
On to `CCN(CC)C(C)C(=O)c1ccccc1` (stereo not given), for which the Potency result with CP335, in the experiment on DFO2036, with DIV14, in the experiment on DIV17, with DIV30 and in the experiment on Dd2 was “inactive” each time. Also, the Potency entry in the experiment on ECU, in the experiment with FAB9, with GB4 and in the experiment on HB3 was “inactive” in each case.
Turning to `Oc1c(Br)cc(Br)cc1Br`, the Potency entry in the experiment on CP335, in the experiment on DFO2036, with DIV14, in the experiment on DIV17, with DIV30 and in the experiment on Dd2 was “inactive” throughout. Besides, the Potency result with ECU, in the experiment on FAB9, with GB4 and in the experiment on HB3 was “inactive” throughout.
For `CCCCCCCCCCCC[N+](C)(C)CCOc1ccccc1`, the Potency with CP335 was 6.01 µM (active); in the experiment with DFO2036, 5.01 µM (active); in the experiment with DIV14, 5.36 µM (active); in the experiment on DIV17, 8.49 µM (active); with DIV30 it was 13.5 µM (active); in the experiment on Dd2 it was 3.55 µM (active). Further, the Potency in the experiment with ECU is 5.01 µM (active); with FAB9 it was 7.94 µM (active); with GB4, 5.36 µM (active); in the experiment on HB3, 6.31 µM (active).
`CC(C)C(Br)C(=O)NC(N)=O` (stereo not given): the Potency result with CP335, in the experiment on DFO2036, in the experiment on DIV14, in the experiment on DIV17, with DIV30 and in the experiment on Dd2 was “inactive” throughout. The Potency entry in the experiment with ECU, in the experiment with FAB9, in the experiment with GB4 and in the experiment on HB3 was “inactive” in each case.
Regarding `C[N+](C)(C)CCOC(=O)C(O)(c1ccccc1)c1ccccc1`, the Potency result in the experiment with CP335, with DFO2036, in the experiment on DIV14, in the experiment on DIV17, in the experiment on DIV30 and in the experiment with Dd2 was “inactive” throughout. The Potency entry in the experiment with ECU, in the experiment on FAB9, in the experiment on GB4 and in the experiment on HB3 was “inactive” in each case.
Regarding `CCS(=O)(=O)C(C)(C)S(=O)(=O)CC`, the Potency entry in the experiment with CP335, with DFO2036, with DIV14, in the experiment on DIV17, in the experiment on DIV30 and in the experiment with Dd2 was “inactive” each time. The Potency entry with ECU, in the experiment with FAB9, in the experiment with GB4 and in the experiment with HB3 was “inactive” each time.
Consider `CN(C)C(=S)SSC(=S)N(C)C`, for which the Potency in the experiment on CP335 was 1.51 µM (active); in the experiment with DFO2036, 2.82 µM (active); in the experiment with DIV14, 1.9 µM (active); in the experiment with DIV17, 1.51 µM (active); in the experiment with DIV30, 1.69 µM (active); in the experiment with Dd2, 1 µM (active). Also, the Potency is 6.31 µM (active) with ECU, 6.31 µM (active) in the experiment with FAB9, 2.13 µM (active) in the experiment on GB4 and 1.26 µM (active) in the experiment on HB3.
As for `CCN(Cc1ccc(Cl)nc1)/C(=C/[N+](=O)[O-])NC`, the Potency entry in the experiment on CP335, with DFO2036, with DIV14, with DIV17, with DIV30 and with Dd2 was “inactive” in each case. In addition, the Potency entry with ECU, in the experiment with FAB9, in the experiment on GB4 and in the experiment on HB3 was “inactive” in each case.
On to `O=c1n(Cl)c(=O)n(Cl)c(=O)n1Cl`, for which the Potency entry in the experiment with CP335, with DFO2036, in the experiment with DIV14, with DIV17, in the experiment with DIV30 and in the experiment with Dd2 was “inactive” each time. The Potency entry in the experiment with ECU, in the experiment on FAB9, in the experiment on GB4 and in the experiment with HB3 was “inactive” throughout.
`C[C@]12CC[C@H]3[C@@H](CC=C4C[C@@H](O)CC[C@@]43C)[C@@H]1CC[C@@H]2O`: the Potency entry with CP335, in the experiment with DFO2036, in the experiment on DIV14, in the experiment with DIV17, with DIV30 and with Dd2 was “inactive” each time. For the same compound, the Potency entry in the experiment with ECU, in the experiment on FAB9, in the experiment on GB4 and in the experiment with HB3 was “inactive” in each case.
Regarding `CCC(=O)O[C@H]1CC[C@H]2[C@@H]3CCC4=CC(=O)CC[C@]4(C)[C@H]3CC[C@]12C`, the Potency entry in the experiment on CP335, with DFO2036, in the experiment with DIV14, in the experiment on DIV17, in the experiment on DIV30 and in the experiment with Dd2 was “inactive” each time. Besides, the Potency entry in the experiment with ECU, in the experiment on FAB9, in the experiment with GB4 and with HB3 was “inactive” each time.
Turning to `COP(=S)(OC)Oc1ccc(Sc2ccc(OP(=S)(OC)OC)cc2)cc1`, the Potency entry with CP335, in the experiment on DFO2036, in the experiment on DIV14, in the experiment with DIV17, in the experiment with DIV30 and with Dd2 was “inactive” each time. Moreover, the Potency result in the experiment with ECU, with FAB9, with GB4 and in the experiment on HB3 was “inactive” throughout.
For `NC(=O)OCCCc1ccccc1`, the Potency result in the experiment on CP335, in the experiment on DFO2036, in the experiment on DIV14, with DIV17, in the experiment on DIV30 and with Dd2 was “inactive” in each case. Moreover, the Potency result in the experiment on ECU, in the experiment on FAB9, in the experiment with GB4 and with HB3 was “inactive” each time.
For `COP(=O)(OC)OC=C(Cl)Cl`, the Potency result in the experiment on CP335, with DFO2036, with DIV14, in the experiment with DIV17, in the experiment with DIV30 and in the experiment with Dd2 was “inactive” in each case. In addition, the Potency result in the experiment with ECU, in the experiment with FAB9, with GB4 and with HB3 was “inactive” each time.
Take `CCC1(CC)C(=O)NC(=O)NC1=O`: the Potency entry with CP335, in the experiment with DFO2036, in the experiment with DIV14, with DIV17, in the experiment with DIV30 and in the experiment on Dd2 was “inactive” throughout. Besides, the Potency entry in the experiment on ECU, with FAB9, with GB4 and in the experiment with HB3 was “inactive” each time.
Consider `NC(=O)CN1CCCC1=O`, for which the Potency result in the experiment on CP335, with DFO2036, with DIV14, in the experiment on DIV17, with DIV30 and with Dd2 was “inactive” throughout. Besides, the Potency result in the experiment on ECU, with FAB9, in the experiment on GB4 and in the experiment on HB3 was “inactive” each time.
Take `OC(O)C(Cl)(Cl)Cl`: the Potency entry with CP335, in the experiment on DFO2036, in the experiment with DIV14, in the experiment on DIV17, in the experiment with DIV30 and in the experiment with Dd2 was “inactive” in each case. For the same compound, the Potency entry with ECU, in the experiment on FAB9, in the experiment with GB4 and in the experiment with HB3 was “inactive” each time.
For `O=C(CCCN1CCC(n2c(=O)[nH]c3ccccc32)CC1)c1ccc(F)cc1`, the Potency with CP335 is 1.44 µM (active); in the experiment with DFO2036, 1.58 µM (active); in the experiment with DIV14 it was 0.642 µM (active); in the experiment on DIV17 it was 0.642 µM (active); in the experiment on DIV30 it was 2.56 µM (active); with Dd2 it was 1 µM (active). The Potency with ECU is 1.78 µM (active); in the experiment on FAB9, 3.98 µM (active); with GB4 it was 0.809 µM (active); in the experiment with HB3, 1 µM (active).
For the compound `CC[n+]1c(-c2ccccc2)c2cc(N)ccc2c2ccc(N)cc21`, the Potency in the experiment with CP335 is 84.9 nM (active) and 239 nM (active); in the experiment with DFO2036, 89.1 nM (active) and 251 nM (active); in the experiment with DIV14, 53.6 nM (active) and 107 nM (active); in the experiment with DIV17, 53.6 nM (active) and 151 nM (active); in the experiment on DIV30 it was 426 nM (active) and 1.9 µM (active); in the experiment on Dd2, 20 nM (active) and 100 nM (active). In addition, the Potency in the experiment on ECU was 141 nM (active) and 447 nM (active); in the experiment with FAB9, 79.4 nM (active) and 89.1 nM (active); in the experiment on GB4 it was 75.7 nM (active) and 169 nM (active); in the experiment on HB3 it was 126 nM (active) and 316 nM (active).
With `NCc1cccnc1`, the Potency result in the experiment with CP335, in the experiment with DFO2036, in the experiment with DIV14, in the experiment on DIV17, in the experiment on DIV30 and in the experiment on Dd2 was “inactive” in each case. Moreover, the Potency entry in the experiment with ECU, in the experiment on FAB9, with GB4 and in the experiment on HB3 was “inactive” in each case.
With `Cc1ccc(N=CN(C)C=Nc2ccc(C)cc2C)c(C)c1`, the Potency entry in the experiment on CP335, in the experiment with DFO2036, in the experiment on DIV14, in the experiment with DIV17, in the experiment with DIV30 and in the experiment with Dd2 was “inactive” in each case. Also, the Potency entry with ECU, in the experiment on FAB9, in the experiment on GB4 and in the experiment on HB3 was “inactive” each time.
In the case of `c1ccc2nc(N3CCNCC3)ccc2c1`, the Potency entry in the experiment on CP335, in the experiment with DFO2036, with DIV14, in the experiment on DIV17, in the experiment with DIV30 and in the experiment on Dd2 was “inactive” throughout. Further, the Potency result in the experiment with ECU, in the experiment with FAB9, with GB4 and in the experiment on HB3 was “inactive” each time.
For `CC(C)(O)C(Cl)(Cl)Cl`, the Potency in the experiment with CP335 was 2.39 µM (active); with DFO2036 it was 3.55 µM (active); with DIV14, 1.51 µM (active); in the experiment with DIV17, 1.51 µM (active); in the experiment on DIV30 it was 5.36 µM (active); in the experiment with Dd2, 2.51 µM (active). In addition, the Potency in the experiment with ECU is 3.98 µM (active); in the experiment on FAB9, 7.94 µM (active); with GB4 it was 2.69 µM (active); with HB3, 2 µM (active).
